# Results reported in PubChem BioAssay.
# Activity calls are given as the source filed them.
# Legend:
# [1] = binders of probe aFSTL3 on microarray, primary screen, stem cell growth factor project, biochemical, small-molecule microarray, fluorescence 635/667 (AID 1064); conditions: higher = more signal;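 note: measures binding of the biotinylated anti-FSTL3 antibody to printed compounds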
# [2] = binders from COS7 lysate, DM2A8 probe, primary screen, torsin A project, cell lysate, small-molecule microarray, fluorescence 635/667 (AID 1065); conditions: higher = more signal, COS7 lysate expressing mutant human TOR1A
# [3] = binders of probe aFGF2 on microarray, primary screen, stem cell growth factor project, biochemical, small-molecule microarray, fluorescence 635/667 (AID 1067); conditions: higher = more signal;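 note: measures binding of biotinylated aFGF2 protein to printed compounds on slides; z-score merges feature fluorescence and signal-to-noise across triplicate slides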
# [4] = binders of probe aFGF10 on microarray, primary screen, stem cell growth factor project, biochemical, small-molecule microarray, fluorescence 635/667 (AID 1071); conditions: higher = more signal;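 note: score merges 667 nm spot intensity and signal to noise from triplicate slides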
# [5] = target: Neurogenic locus notch homolog protein 2 (Homo sapiens) (UniProt Q04721); assay: Notch2 binders on small-molecule microarrays, primary screen, biochemical, small-molecule microarray, 635 nm fluorescence, stem cell growth factors (AID 1073); conditions: Notch2 binding, higher = more signal
# [6] = target: Pro-neuregulin-1, membrane-bound isoform (Homo sapiens) (UniProt Q02297); assay: NRG1 binders on small-molecule microarrays, primary screen, psychiatric disease protein project, biochemical, small-molecule microarray, fluorescence 635/667 (AID 1075); conditions: NRG1 binding, 635 nm fluorescence, higher = more signal;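 note: score combines 667 nm spot fluorescence with signal to noise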
# [7] = tested on: Neuregulin-1 EGF-like domain; assay: binders of neuregulin-1 EGF-like domain, primary screen, biochemical, small-molecule microarray, 635 nm fluorescence (AID 1081); conditions: small-molecule microarray binding, higher = more signal;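 note: binding of the protein to compounds printed on small-molecule microarray slides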
# [8] = FRG1 promoter luciferase signal modulators, primary screen, FRG1 inhibition for FSHD, cell-based, C2C12 myotubes, firefly/Renilla luciferase, luminescence (AID 1084); conditions: higher = more signal, called active from +8 up or from −8 down
# [9] = binders of probe aFST on microarray, primary screen, stem cell growth factor project, biochemical, small-molecule microarray, fluorescence 635/667 (AID 1086); conditions: higher = more signal;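 note: score merges 667 nm fluorescence with signal-to-noise of each printed compound spot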
# [10] = binders of probe aHhip on microarray, primary screen, stem cell growth factor project, biochemical, small-molecule microarray, fluorescence 635/667 (AID 1087); conditions: higher = more signal;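 note: score merges spot fluorescence at 667nm with spot signal to noise ratio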
# [11] = tested on: PRMT1 (protein arginine N-methyltransferase 1); assay: PRMT1 binders on small-molecule microarrays, primary screen, biochemical, small-molecule microarray, 635 nm fluorescence (AID 1088); conditions: small-molecule microarray binding, higher = more signal;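 note: binding of Prmt1 protein to compounds spotted on small-molecule microarray slides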
# [12] = yeast growth modulation, basal conditions, primary screen, YJM789 clinical isolate, OD600, 24 h (AID 1089);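 note: growth of clinical yeast isolate S. cerevisiae YJM 789 seeded 1000 cells per well; test concentration not given here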; conditions: S. cerevisiae YJM789 growth, higher = more signal, called active from +8 up or from −8 down
# [13] = fission yeast growth modulation, primary screen, strain 972, OD600, 24 h, no modulator (AID 1090);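 note: basal condition with compound alone and no growth modifier present; test concentration not given here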; conditions: S. pombe 972 growth, higher = more signal, called active from +8 up or from −8 down
# [14] = S. cerevisiae growth modulation with rapamycin, primary screen, strain BY4716, OD600, 96 h (AID 1091); conditions: higher = more signal, called active from +8 up or from −8 down; note: test concentration not given here
# [15] = target: Torsin-1A-interacting protein 2 (Homo sapiens) (UniProt Q8NFQ8); assay: LULL1 binders on small-molecule microarray, primary screen, cell lysate, human LULL1 lysate, 635/667 nm fluorescence (AID 1092); conditions: hLULL1 lysate binding, 635 nm fluorescence, higher = more signal;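 note: probe is lysate of COS7 cells overexpressing human LULL1; score merges per-feature 667 nm fluorescence with signal-to-noise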
# [16] = E. coli growth modulation, two-sided OD650, primary screen, E. coli filamentation project, strain DRC41, 24 h (AID 1093); conditions: OD650, 24 h, higher = more signal, called active from +8 up or from −8 down;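 note: MC1000 strain lacking acrAB efflux and sulA so SOS filamentation is blocked; test concentration not given here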
# [17] = small-molecule microarray binders of probe aLefty2, primary screen, biochemical, biotinylated probe, 635/667 nm fluorescence (AID 1094); conditions: higher = more signal;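 note: score merges spot fluorescence near 667 nm with spot signal-to-noise ratio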
# [18] = tested on: Noggin (protein binding on small-molecule microarray); assay: Noggin binders on small-molecule microarray, primary screen, biochemical, 635/667 nm fluorescence (AID 1095); conditions: 635 nm fluorescence, higher = more signal;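 note: score merges 667 nm feature fluorescence with signal to noise over triplicate slides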
# [19] = target: Neurogenic locus notch homolog protein 3 (Homo sapiens) (UniProt Q9UM47); assay: NOTCH3 binders on small-molecule microarray, primary screen, biochemical, 635/667 nm fluorescence (AID 1096); conditions: NOTCH3 binding, 635 nm fluorescence, higher = more signal
# [20] = small-molecule microarray binders of probe aEGFR, primary screen, biochemical, biotinylated probe, 635/667 nm fluorescence (AID 1097); conditions: higher = more signal;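 note: probe is a biotinylated anti-EGFR antibody binding compounds printed on slides; score combines fluorescence near 667 nm and signal to noise of each spot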
# Chain of Pro-neuregulin-1, membrane-bound isoform (Homo sapiens) (Q02297 whole entry, looked up, the tested form may be a part, canonical isoform): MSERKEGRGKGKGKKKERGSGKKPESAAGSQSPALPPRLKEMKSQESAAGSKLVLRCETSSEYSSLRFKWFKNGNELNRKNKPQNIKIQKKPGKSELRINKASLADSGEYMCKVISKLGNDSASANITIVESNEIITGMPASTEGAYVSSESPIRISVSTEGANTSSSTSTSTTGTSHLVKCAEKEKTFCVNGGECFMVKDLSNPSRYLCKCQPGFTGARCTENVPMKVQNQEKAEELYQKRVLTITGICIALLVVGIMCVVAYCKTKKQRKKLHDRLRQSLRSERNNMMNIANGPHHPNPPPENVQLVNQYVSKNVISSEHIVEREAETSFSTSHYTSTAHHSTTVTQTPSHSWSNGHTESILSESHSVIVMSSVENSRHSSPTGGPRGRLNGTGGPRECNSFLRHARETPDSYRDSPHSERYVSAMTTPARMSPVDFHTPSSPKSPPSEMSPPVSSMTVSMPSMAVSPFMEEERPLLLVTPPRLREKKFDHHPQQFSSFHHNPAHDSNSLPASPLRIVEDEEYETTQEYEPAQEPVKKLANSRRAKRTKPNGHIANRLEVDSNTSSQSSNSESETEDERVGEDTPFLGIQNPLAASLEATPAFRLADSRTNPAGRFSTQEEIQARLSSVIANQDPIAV
# Chain of Neurogenic locus notch homolog protein 2 (Homo sapiens) (Q04721 whole entry, looked up, canonical isoform): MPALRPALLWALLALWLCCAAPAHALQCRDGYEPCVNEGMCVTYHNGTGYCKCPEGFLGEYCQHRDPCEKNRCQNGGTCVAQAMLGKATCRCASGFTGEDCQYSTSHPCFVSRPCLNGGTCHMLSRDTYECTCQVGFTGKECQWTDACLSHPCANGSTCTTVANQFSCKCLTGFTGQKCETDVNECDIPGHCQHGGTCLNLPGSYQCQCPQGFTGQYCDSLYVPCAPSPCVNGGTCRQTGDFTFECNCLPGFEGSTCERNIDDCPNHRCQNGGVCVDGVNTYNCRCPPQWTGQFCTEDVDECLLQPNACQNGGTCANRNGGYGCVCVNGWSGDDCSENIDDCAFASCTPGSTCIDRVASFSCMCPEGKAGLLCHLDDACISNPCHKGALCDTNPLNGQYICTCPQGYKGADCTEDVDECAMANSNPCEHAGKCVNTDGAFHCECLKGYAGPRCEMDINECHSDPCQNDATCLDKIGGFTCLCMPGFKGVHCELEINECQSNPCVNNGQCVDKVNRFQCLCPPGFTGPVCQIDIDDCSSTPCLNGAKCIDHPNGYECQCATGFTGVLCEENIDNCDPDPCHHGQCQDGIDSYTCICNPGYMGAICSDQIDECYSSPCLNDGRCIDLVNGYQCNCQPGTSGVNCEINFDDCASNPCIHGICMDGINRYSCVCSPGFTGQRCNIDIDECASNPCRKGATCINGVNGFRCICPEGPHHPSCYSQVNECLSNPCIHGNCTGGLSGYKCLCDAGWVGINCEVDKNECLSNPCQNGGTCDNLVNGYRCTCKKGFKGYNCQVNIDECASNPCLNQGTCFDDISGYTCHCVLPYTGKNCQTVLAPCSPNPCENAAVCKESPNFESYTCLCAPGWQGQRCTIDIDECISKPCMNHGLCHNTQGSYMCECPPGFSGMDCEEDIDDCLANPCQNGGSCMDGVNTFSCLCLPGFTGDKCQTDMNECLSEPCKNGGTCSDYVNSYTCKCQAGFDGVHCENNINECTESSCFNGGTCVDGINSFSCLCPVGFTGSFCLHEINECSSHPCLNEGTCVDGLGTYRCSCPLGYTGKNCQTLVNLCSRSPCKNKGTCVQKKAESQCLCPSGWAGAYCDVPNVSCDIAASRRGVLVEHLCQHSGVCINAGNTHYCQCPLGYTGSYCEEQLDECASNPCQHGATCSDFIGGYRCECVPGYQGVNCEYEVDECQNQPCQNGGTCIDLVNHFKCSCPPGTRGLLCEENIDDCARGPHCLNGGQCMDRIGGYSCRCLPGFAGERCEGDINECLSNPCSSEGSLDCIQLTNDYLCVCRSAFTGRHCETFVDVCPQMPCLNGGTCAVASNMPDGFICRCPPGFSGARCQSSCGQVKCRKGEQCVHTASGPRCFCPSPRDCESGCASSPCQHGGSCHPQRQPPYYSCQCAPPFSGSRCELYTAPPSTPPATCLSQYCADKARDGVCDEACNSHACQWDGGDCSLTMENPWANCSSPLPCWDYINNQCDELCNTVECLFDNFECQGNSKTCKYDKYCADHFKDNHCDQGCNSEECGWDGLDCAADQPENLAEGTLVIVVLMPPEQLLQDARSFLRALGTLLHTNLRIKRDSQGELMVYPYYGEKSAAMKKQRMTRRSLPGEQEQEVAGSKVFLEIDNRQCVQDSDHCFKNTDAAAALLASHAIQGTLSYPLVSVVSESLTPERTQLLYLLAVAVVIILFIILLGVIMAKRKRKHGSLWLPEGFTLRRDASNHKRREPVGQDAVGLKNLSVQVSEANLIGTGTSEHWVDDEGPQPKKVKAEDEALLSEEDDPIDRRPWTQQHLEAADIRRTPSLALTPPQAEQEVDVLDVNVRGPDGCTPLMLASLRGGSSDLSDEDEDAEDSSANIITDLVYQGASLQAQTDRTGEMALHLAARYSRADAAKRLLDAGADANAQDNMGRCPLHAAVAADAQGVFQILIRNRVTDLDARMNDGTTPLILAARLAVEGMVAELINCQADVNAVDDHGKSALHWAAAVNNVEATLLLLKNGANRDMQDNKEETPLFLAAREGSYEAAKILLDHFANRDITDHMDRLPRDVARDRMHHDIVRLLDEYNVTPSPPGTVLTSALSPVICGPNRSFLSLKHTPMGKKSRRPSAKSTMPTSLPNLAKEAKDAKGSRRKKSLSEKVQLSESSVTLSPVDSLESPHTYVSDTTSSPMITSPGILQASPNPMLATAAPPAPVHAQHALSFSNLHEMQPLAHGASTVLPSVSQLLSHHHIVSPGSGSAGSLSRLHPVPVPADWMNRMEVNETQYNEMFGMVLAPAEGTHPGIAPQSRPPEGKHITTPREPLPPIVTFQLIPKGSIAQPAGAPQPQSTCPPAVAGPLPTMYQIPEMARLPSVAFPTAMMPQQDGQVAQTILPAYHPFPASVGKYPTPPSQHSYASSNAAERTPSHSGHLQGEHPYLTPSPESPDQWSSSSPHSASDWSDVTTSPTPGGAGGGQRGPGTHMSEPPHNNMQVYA
# Chain of Torsin-1A-interacting protein 2 (Homo sapiens) (Q8NFQ8 whole entry, looked up): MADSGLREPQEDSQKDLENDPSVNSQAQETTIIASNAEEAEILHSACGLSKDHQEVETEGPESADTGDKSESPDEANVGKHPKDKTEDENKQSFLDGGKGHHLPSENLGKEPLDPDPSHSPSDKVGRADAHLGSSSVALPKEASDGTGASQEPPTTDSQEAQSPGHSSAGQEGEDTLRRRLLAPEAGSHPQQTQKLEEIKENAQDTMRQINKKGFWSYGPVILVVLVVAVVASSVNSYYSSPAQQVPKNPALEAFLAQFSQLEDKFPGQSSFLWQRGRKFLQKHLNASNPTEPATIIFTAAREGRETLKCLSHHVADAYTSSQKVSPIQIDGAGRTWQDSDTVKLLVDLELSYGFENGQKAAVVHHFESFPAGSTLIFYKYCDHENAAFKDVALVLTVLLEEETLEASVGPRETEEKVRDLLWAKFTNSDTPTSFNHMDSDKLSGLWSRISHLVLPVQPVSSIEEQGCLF
Compound,composite z-score [1],composite z-score [2],composite z-score [3],composite z-score [4],composite z-score [5],composite z-score [6],composite z-score [7],z-score [8],composite z-score [9],composite z-score [10],composite z-score [11],z-score [12],z-score [13],z-score [14],composite z-score [15],z-score [16],composite z-score [17],composite z-score [18],composite z-score [19],composite z-score [20]
CC(C)[C@@H](OCc1ccccc1)[C@H](C)C=NOC[C@@H](O)[C@H]1O[C@@H]2OC(C)(C)O[C@@H]2[C@H]1O,-0.365,0.116,-0.198,0.492,0.25,0.125,0.361,0.417 (inactive),0.307,-0.0645,0.763,0.87 (inactive),1.05 (inactive),0.821 (inactive),0.758,0.517 (inactive),-0.132,1.07,0.676,-0.0828
C[C@@H]1CC[C@H]2C(=O)OC(CN3C(=O)c4ccccc4C3=O)CN2[C@H]1c1ccc(Br)cc1 (stereo not given in full),-0.138,1,-0.133,0.0468,0.315,0.48,-0.429,1.11 (inactive),0.362,-0.132,0.658,0.341 (inactive),0.35 (inactive),-0.338 (inactive),1.38,0.725 (inactive),-0.185,-0.263,0.361,-0.0703
CC(CCN1CCCc2nc(C)c(C)cc21)=NO[C@@H](C)c1cn([C@H](CO)Cc2ccccc2)nn1,-0.102,0.417,-0.0257,0.389,0.414,-0.19,0.28,-0.0338 (inactive),0.4,-0.277,0.279,0.72 (inactive),0.47 (inactive),0.672 (inactive),0.577,0.923 (inactive),-0.114,0.78,0.713,-0.0493
COc1ccc(O[C@H]2C=C[C@@H](c3ccccc3)O[C@@H]2CON=C2c3cc(OC)ccc3O[C@H](c3cccc(OC)c3)[C@H]2O)cc1,-0.661,0.354,-0.201,-0.054,1.38,-0.139,0.463,1.82 (inactive),0.34,-0.226,0.554,-0.0549 (inactive),0.281 (inactive),-0.0588 (inactive),0.585,0.0551 (inactive),-0.231,1.4,0.927,-0.171
CC(CCN1CCCc2nc(C)c(C)cc21)=NO[C@H](C)c1cn([C@@H]2COC[C@H]2O)nn1,-0.396,1.37,-0.0788,0.359,0.6,0.0261,1.17,0.59 (inactive),0.3,-0.195,1.16,1.17 (inactive),1.12 (inactive),0.468 (inactive),0.788,1.24 (inactive),0.13,0.566,0.676,0.187
CCOC(=O)[C@H](CC(C)C)NC(=O)CCC1CC(OC(=O)NCc2ccc3c(c2)OCO3)CC2(CCCC(COC(=O)NCCc3ccccc3OC)O2)O1 (stereo not given in full),-0.693,0.309,-0.085,0.554,1.26,0.53,0.978,1.01 (inactive),0.14,-0.15,1.34,-0.156 (inactive),0.249 (inactive),0.947 (inactive),1.99,-0.133 (inactive),-0.136,0.474,1.11,-0.0177
CCN1C(=O)[C@H]2[C@H]3[C@H](O)[C@H](O)CC(=NO[C@@H](C)c4cc(-c5c(C)cc(C)cc5C)no4)[C@@H]3CC[C@H]2C1=O,-0.558,1.13,-0.0243,0.624,0.817,1.08,1.04,0.998 (inactive),0.544,-0.225,1.55,-0.393 (inactive),-1.15 (inactive),-0.875 (inactive),2,1.16 (inactive),-0.0283,0.529,0.994,0.123
CCOC(=O)CCN1C(=O)[C@H]2[C@H]3[C@H](O)[C@H](O)CC(=NOCC(C)C)[C@@H]3CC[C@H]2C1=O,-0.784,1.88,-0.234,-1.05,-0.567,-0.849,0.296,-0.398 (inactive),-0.595,-0.0994,0.868,-0.535 (inactive),-0.219 (inactive),-0.629 (inactive),-0.953,-0.127 (inactive),-0.0956,1.39,-0.321,0.163
COc1ccc(COC(=O)NN=C2C[C@@H](O)[C@@H](O)[C@@H]3[C@@H]4C(=O)N(C5CCCCC5)C(=O)[C@@H]4CC[C@@H]23)cc1,0.848,-0.132,-0.0883,-0.176,-0.515,-0.112,-0.313,0.468 (inactive),1.34,-0.48,0.35,-0.703 (inactive),-1.86 (inactive),-0.617 (inactive),0.611,-1.03 (inactive),0.687,0.159,-0.218,-0.127
CO[C@H]1COC(=O)CC=C[C@H](C)[C@H](OC)COC(=O)[C@@H](C)NC(=O)CC=C[C@@H]1C,-0.57,2.19,-0.246,-0.225,-0.755,-0.468,0.659,0.484 (inactive),-0.39,0.172,1.56,-1.77 (inactive),-0.391 (inactive),-0.735 (inactive),0.525,-0.159 (inactive),-0.0122,1.61,0.346,-0.0313
